Shiga inhibitor: Shiga toxin inhibition; Vero cells, Shiga toxin protein synthesis inhibition reporter; AID 2315; actives 9.2% (n = 290,000); inhibition, % at 38.7 µM; in the data active = inhibition mostly above about 28%, no sharp cut-off; inactive = mostly below about 43%; also: 0% is about no effect
Pf growth 96h: P. falciparum growth inhibition at 96 hours; P. falciparum luciferase reporter growth, 96 h; actives 6.9% (n = 320,000); AID 504834; Potency, µM (top dose mostly 28.7 µM), inactives show at the highest dose activity change, negative = inhibition, hits mostly inhibitors; also: potency is read from the fitted curve at half-maximal effect; % is scaled to controls: 0 for no effect and ±100 for the full control effect
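Two parasite generations (96 h, 37 C, 5% CO2) of compound exposure in infected erythrocytes (0.05% parasitemia, 2% hematocrit). Luciferase-reporter P. falciparum; decreased luminescence indicates inhibited growth, aimed at apicoplast-acting delayed death.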
Cycloheximide cs: affects cycloheximide protein synthesis inhibition readout, counter-screen. cell reporter, cycloheximide protein synthesis inhibition counterscreen. max response, %. actives 12% (n = 300,000). AID 2314; in the data active = max response mostly above about 13%, no sharp cut-off; inactive = mostly below about 14%; also: read at 38.3 µM for the half of the compounds with a filed dose; 0% is about no effect
Pf growth 48h: P. falciparum growth inhibition at 48 hours (one generation) | P. falciparum luciferase growth in erythrocytes, 48 h | Potency, µM (titrated, usually from 28.7 µM), inactives show at the highest dose activity change, negative = inhibition, actives largely listed as inhibitors | actives 5.9% (n = 310,000) | AID 504832; also: potency is read from the fitted curve at half-maximal effect; % is scaled to controls: 0 for no effect and ±100 for the full control effect
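Compounds are pin-transferred into medium, infected erythrocytes (2% hematocrit, 0.1% parasitemia final) are added, and plates sit one parasite generation at 37 C in 5% CO2. Detection reagent is then added and luminescence measured.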
Giardia FBPA inh: inhibitors of Giardia lamblia fructose-1,6-bisphosphate aldolase; Potency, µM (series often up to 59.6 µM), inactives show at the top dose activity, negative = inhibition, actives largely listed as inhibitors; purified Giardia FBPA; A8B2U2; actives 0.71% (n = 290,000); also: potency is read from the fitted curve at half-maximal effect; % is scaled to controls: 0 for no effect and ±100 for the full control effect; nearly all actives have a fitted effect of over 55% in size
Target sequence (A8B2U2 whole entry, looked up): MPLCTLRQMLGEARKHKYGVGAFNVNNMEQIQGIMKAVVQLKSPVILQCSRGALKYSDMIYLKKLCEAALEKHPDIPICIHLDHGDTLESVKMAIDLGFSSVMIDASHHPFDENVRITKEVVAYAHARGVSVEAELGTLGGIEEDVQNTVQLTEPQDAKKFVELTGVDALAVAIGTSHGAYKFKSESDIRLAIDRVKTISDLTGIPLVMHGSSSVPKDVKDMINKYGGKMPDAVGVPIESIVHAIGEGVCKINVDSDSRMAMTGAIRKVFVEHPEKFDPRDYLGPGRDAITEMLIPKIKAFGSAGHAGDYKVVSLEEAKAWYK
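Giardia FBPA (40 nM reagent) was preincubated 10 min at RT with compound (up to 57.5 uM final), then substrate plus GAPDH/TPI/NAD/arsenate coupling system with diaphorase/resazurin was added; resorufin fluorescence (525/598 nm) was read after 20 min.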
NS1 inh: influenza NS1 inhibition; Potency, µM (titrated, usually from 46.1 µM), for the others: at the top dose activity, positive = more growth; actives 0.4% (n = 270,000); AID 2326; calls by dose curve; also: potency is read from the fitted curve at half-maximal effect; actives are rising curves; nearly all actives have a fitted effect of over 50% in size
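Recovery from NS1-induced slow growth read by OD600 in budding yeast switched to galactose assay medium (pH 6.0, -URA) at 1:100 dilution. Compound 23 nl per well; the matching strain lacking NS1 serves as control.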
Active calls of the source: *; i = inactive; ? = inconclusive; . = no result given; [ ] = dose if it differs, or a comment. Hits are enriched below; roughly 21% of the tested compounds scored in any of these assays. Unless noted, calls follow the shape of the dose curve; as a rule, active = well fitted curve in the direction sought with a large enough effect; inconclusive = small, poorly fitted or top-dose-only effect, or another doubt; inactive = no such curve, though single readings can be large; an effect the other way counts as inactive or inconclusive.

SMILES	Shiga inhibitor	Pf growth 96h	Cycloheximide cs	Pf growth 48h	Giardia FBPA inh	NS1 inh
Oc1ccc(Cl)cc1C1=NNC(c2cccs2)C1 (centres undefined)	141*	12µM*	43*	3.3µM*	3%	-71%
Cc1cc(CSc2ccccc2)ccc1NC(=O)c1ccc(CN2CCOCC2)cc1	3	2.9µM*	-1	-34%	0%	9%
CCn1c(C)csc1=NC(=O)c1ccccc1	34*	-21%	29*	91%	-8%	-83%
N#CCc1ccc(NC(=O)c2ccc(CN3CCc4ccccc4C3)cc2)cc1	-5	8.3µM*	-2	?	-14%	1%
Cc1nn(-c2cccc(Cl)c2)nc1C(=O)Nc1cccc(C(=O)NC2CC2)c1	.	?	.	15µM*	.	.
CCn1c(/N=C/c2c[nH]c3ccccc23)nc2ccccc21	27	1.9µM*	3	12%	-8%	-112%
CN(C)CC(C(=O)c1ccccc1)c1ccccc1 (centres undefined)	-16	.	-4	?	-12%	-40%
Oc1[nH]c2ccccc2c1/C=N/c1nccs1	51	152%	28*	62%	0%	-17%
CCOc1c(Br)ccc2c1sc1nc[nH]c(=O)c12	-15	9.3µM*	-8	-2%	0%	-69%
CC1Oc2ccccc2N(Cc2ccccc2F)C1=O (centres undefined)	5	?	-4	0%	-2%	-7%
COc1ccc(OCCC(=O)NC2CCCCC2)cc1	9	-23%	0	-5%	0%	.
CCOC(=O)c1sc(=NC(=O)COc2ccccc2)n(C)c1C	26	28%	23	32%	4%	.
CN1CCN(c2ncncc2-c2ccc(N(C)C)cc2)CC1	.	.	.	.	-23%	.
Cc1cc(C)c2[nH]c(=O)c(CN(Cc3ccc4c(c3)OCO4)Cc3nnnn3C3CCCC3)cc2c1	4	0%	-3	12µM*	3%	20%
CCC(C)c1c(O)nc(SCC(=O)N2CCCCCC2)[nH]c1=O (centres undefined)	2	-2%	-8	?	-13%	6%
NS(=O)(=O)c1cc2c(cc1Cl)NC(Cc1ccccc1)NS2(=O)=O (centres undefined)	-3	?	-2	-3%	-7%	4%
Cc1ccc2nc(NC(=O)CC3Oc4ccccc4NC3=O)sc2c1 (centres undefined)	7	14%	8	20%	0%	1%
O=C(Cn1nnc2ccccc21)Nc1ccccc1[N+](=O)[O-]	2	44%	-4	-15%	4%	5%
NC(=O)CSC1=N/C(=C\c2ccco2)C(=O)N1c1ccc(OC(F)F)cc1	-3	0%	16	?	-8%	.
CSc1ccccc1C(=O)Nc1ccc2c(c1)CCC2	41*	92%	21	101%	-3%	-13%
CC(C)C(=O)Nc1ccc(C(=O)N/N=C/c2cc(Br)cc(Br)c2O)cc1	20	?	-1	?	4%	3%
Clc1cccc(Cl)c1Cn1ccc(C2CC2)n1	64*	111%	41*	i	-2%	.
CC1Oc2ccccc2N(CC(=O)N2CCc3ccccc32)C1=O (centres undefined)	-8	-17%	-3	-3%	6%	-5%
CO[C@@H](COC(N)=O)C1=C(N2CC2)C(=O)C(C)=C(N2CC2)C1=O	.	0.54µM*	.	0.6µM*	.	.
O=C(NC1CCCCC1)N1CCCc2ccccc21	-2	-11%	-1	-10%	0%	-9%
SMILES	Shiga inhibitor	Pf growth 96h	Cycloheximide cs	Pf growth 48h	Giardia FBPA inh	NS1 inh
Cc1ccc(C(=O)N/C(=C\c2cccs2)C(=O)NC2CCCCC2)cc1	-6	4.1µM*	-1	.	5%	-14%
Cc1ccc[n+](CC(=O)/C=C2\N(C)c3ccccc3C2(C)C)c1	-4	0.37µM*	-6	?	1%	11%
Cc1nc(S/C(=C/c2ccc(-c3ccc(Cl)cc3)o2)C(=O)O)n[nH]1	-13	?	-1	.	10%	7%
CCCCC(=O)Nc1ccc(C(=O)NCCc2ccccc2)cc1	11	?	31*	13%	-1%	-3%
Clc1ccc(CSc2nnc(-c3ccc4c(c3)OCO4)o2)cc1	-8	4%	1	.	8%	-64%
NC(=S)N/N=C/c1cccc(Br)c1	-10	?	-2	-4%	-30%	-5%
Cc1cc(C(=O)CSc2nc3ccccc3o2)c(C)n1CC1CCCO1 (centres undefined)	78*	133%	67*	.	1%	-7%
CCOC(=O)Oc1ccc(/C=C2\N=C(C)OC2=O)cc1	-1	10%	-1	28%	4%	7%
COc1ccc2c(=O)cc(-c3ccc(O)cc3)oc2c1	.	.	.	.	3%	.
COC(=O)[C@@H]1[C@@H](C#N)C2(c3ccccc3-c3ccccc32)N(c2ccc(Cl)cc2)N1C#N	47*	-5%	12*	-20%	-19%	-16%
O=S(=O)(c1ccc2c(c1)OCCO2)N1CCCN(S(=O)(=O)c2c(F)cccc2F)CC1	25	?	7	-8%	.	.
CCC(C)c1ccc(NC(=O)CC(C)=O)cc1 (centres undefined)	14	8%	21*	.	-5%	0%
COc1ccc(C2=NN(C(=O)CSc3ncccn3)C(c3cccc(OC)c3OC)C2)cc1 (centres undefined)	7	?	-1	?	-5%	.
COc1ccc(N(CC(=O)Nc2ccccc2C(=O)N2CCCC2)S(=O)(=O)c2ccccc2)cc1	-17	17%	2	?	.	11%
CCCCn1c(-c2cccnc2)nc2cc3[nH]c(=O)c(C(C)C)nc3cc21	-4	10µM*	-3	?	-14%	10%
COc1cc2cc(CN(CCO)S(=O)(=O)c3ccccc3Cl)c(=O)[nH]c2cc1OC	-21	-4%	-10	?	-5%	-14%
Cc1cc(C)n(-c2nc(-c3cccc(Cl)c3)cs2)n1	35	-23%	23*	.	-1%	-7%
Cc1ccc(CSc2ncnc3ccccc23)cc1	34	31%	21*	-5%	0%	-7%
CC1(C)Cc2c(sc(NC(=O)c3ccco3)c2C#N)CO1	22	.	28*	223%	-3%	-47%
CCOC(=O)N/N=C1/C[C@@H](O)[C@@H](O)[C@@H]2[C@@H]3C(=O)N(Cc4ccccc4)C(=O)[C@H]3CC[C@@H]12	.	.	.	.	-1%[12.9 µM]	.
O=C1CC(/C=C/c2ccc(Cl)cc2)=Nc2ccccc2N1	97*	?	39*	?	-5%	11%
O=C(/C=C/Nc1ccc(S(=O)(=O)Nc2cnc3ccccc3n2)cc1)c1ccccc1	61	?	28*	15%	23%	0%
CCOC(=O)c1c(NC(=O)C(F)(OC)C(F)(F)F)sc2c1CCN(C)C2 (centres undefined)	-7	10µM*	-4	?	1%	6%
C/C(=N\NC(=O)c1ccn[nH]1)c1cn(C)nc1C	117*	137%	44*	126%	4%	1%

Screening results (PubChem BioAssay)
